PubChem BioAssay (NCATS)
Several values for one entry are separate records, joined by “and”; a condition that tells them apart may be missing. Identical values can stand only once. Unmarked numbers belong to inactive results. Results filed as inconclusive are left out. Where a call stands in place of a potency, no number is given. Activity calls are given as the source filed them. Unless noted, calls come from the whole dose curve; as a rule, active = well fitted curve in the direction sought with a large enough effect; inconclusive = small, poorly fitted or top-dose-only effect, or another doubt; inactive = no such curve, though single readings can be large; an effect the other way counts as inactive or inconclusive.

Legend:
[1] = target: Cytochrome P450 1A2 (Homo sapiens) (UniProt P05177); experiment: p450-cyp1a2 (AID 410; calls by dose curve; note: potency is the fitted concentration of half-maximal effect)
Method in brief: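 Inhibition was calculated relative to 57 uM furafylline (full inhibition). The reaction used human CYP1A2 at 20nM with Luciferin-ME at its Km, 100uM, driven by an NADPH-regenerating system for 60 min at room temperature.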

[2] = NFAT Signaling Pathway (AID 444; active = well fitted curve in either direction with a large enough effect, not every such curve was filed as active;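 note: carbachol stimulus at about its EC50 of 1 µM final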); conditions: Jurkat NFAT-bla M1, carbachol, beta-lactamase ratio, 5 h; at 38 µM (top of the series)
Method in brief: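 Jurkat cells carrying an NFAT-driven β-lactamase reporter and co-transfected muscarinic M1 receptor were treated with compound plus carbachol (1 uM final, an EC50 level) for 5 h at 37 °C. CCF4 loading followed for 1 h at RT; 460/530 nm ratio gave %activity.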

[3] = target: Glucocorticoid receptor (Homo sapiens) (UniProt P04150); experiment: GR-GFP Redistribution (AID 450;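 active = compounds whose dose series gives a full or clear partial fitted curve of increased nuclear translocation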; note: potency is the fitted concentration of half-maximal effect); conditions: U2OS GR-GFP nuclear translocation, laser cytometry, 2 h
[4] = target: Glucocorticoid receptor (Homo sapiens) (UniProt P04150); experiment: GR-EFC Redistribution (AID 451; calls by dose curve; note: potency is the fitted concentration of half-maximal effect); conditions: CHO-K1 GR-EFC translocation, beta-gal luminescence, 2 h
Method in brief: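 CHO-K1 cells stably expressing nuclear-localized β-gal enzyme acceptor and GR fused C-terminally to the enzyme donor fragment; ligand-driven nuclear translocation restores β-gal by complementation. Compounds titrated up to 46 uM final, 2 h at 37 °C; luminescence read.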

[5] = target: Mitogen-activated protein kinase 10 (Mus musculus) (UniProt Q61831); experiment: JNK3 AlphaScreen Assay (AID 530; active = well fitted curve in either direction with a large enough effect, not every such curve was filed as active;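 note: kinase came from lysate of stimulated human HepG2 cells; signal reports phosphorylation of biotinylated GST-cJun 1-79 at Ser73 with 10 µM ATP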)
Method in brief: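 JNK3 came from HepG2 lysates pre-activated with IL-1beta and TNF-alpha and phosphorylated biotinylated GST-cJun (1-79) at 10 uM ATP, pH 7.6, room temperature. Compounds were titrated. AlphaScreen signal used anti-phospho-cJun (Ser73) antibody.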

[6] = target: 3',5'-cyclic-AMP phosphodiesterase 4B (Homo sapiens) (UniProt Q07343); experiment: qHTS Assay for Inhibitors of PDE-IV (AID 607; active = well fitted activation curve with a large enough effect in the main read-out, with a control signal flat, not every such curve was filed as active)
Method in brief: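 ACTOne HEK293 cells carry a modified cAMP-gated CNG channel and express endogenous PDE4; plated 1000 cells/well, compounds up to 22.9 uM final. Membrane-potential dye fluorescence (ex 535/em 590) was read; parental cells received 10 uM forskolin + 100 uM RO 20-1724.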

[7] = target: Guanine nucleotide-binding protein G(i) subunit alpha-1 (Homo sapiens) (UniProt P63096); experiment: qHTS Assay for Inhibitors of RGS12 GoLoco Motif Activity (Green Fluorophore) (AID 879);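 note: negative values mean loss of peptide binding seen as reduced polarization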
Method in brief: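 Fluorescence polarization assay: 50 nM Gαi1 with 10 nM FITC-labeled RGS12 GoLoco peptide in 10 mM Tris pH 7.5, 150 mM NaCl, 0.1 mM GDP, 0.05% NP40, 10 min at room temperature with compound.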

[8] = target: Cytochrome P450 2C9 (Homo sapiens) (UniProt P11712); experiment: qHTS Assay for Inhibitors and Substrates of Cytochrome P450 2C9 (AID 883); note: potency is the fitted concentration of half-maximal effect; nearly all actives have a fitted effect of over 60% in size
Method in brief: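 CYP2C9 deoxyluciferin hydroxylation, 37C, 60 min with NADPH regeneration; 10nM enzyme, 100uM Luciferin-H (KM). Glo detection reagent stopped reaction; luminescence normalized to sulphaphenazole (57uM) full inhibition.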

[9] = target: Cytochrome P450 3A4 (Homo sapiens) (UniProt P08684); experiment: qHTS Assay for Inhibitors and Substrates of Cytochrome P450 3A4 (AID 884); note: potency is the fitted concentration of half-maximal effect; nearly all actives have a fitted effect of over 50% in size
Method in brief: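 20 nM human CYP3A4 with 25 uM Luciferin-PPXE (at KM) in 200 mM KPO4, preincubated 10 min with compound; NADPH regeneration started a 60 min RT reaction. Luciferin detected by luminescence, normalized to 57 uM ketoconazole as full inhibition.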

[10] = target: Cytochrome P450 3A4 (Homo sapiens) (UniProt P08684); experiment: qHTS Assay for Activators of Cytochrome P450 3A4 (AID 885); note: nearly all actives have a fitted effect of over 65% in size
Method in brief: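 20nM CYP3A4 + 25uM Luciferin-PPXE (=KM), 200mM KPO4; cpd 10 min RT; NADPH regen, 60 min RT; stop w/ detection buffer, 20 min; luminescence. Normalized to 57 uM ketoconazole.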

[11] = target: Muscarinic acetylcholine receptor M1 (Rattus norvegicus) (UniProt P08482); experiment: qHTS Assay for Antagonists of Acetylcholine Muscarinic M1 Receptor: Kinetic Measurement of Intracellular Calcium Response (AID 943);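 note: Fluo-4 calcium signal as peak divided by basal fluorescence over 4 min; nearly all actives have a fitted effect of over 75% in size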
Method in brief: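 Intracellular calcium flux, recorded with Fluo-4 in a kinetic plate reader, served as signal; the response to carbachol at EC80 (100 nM final) was taken as maximal over minimal fluorescence after a 10 min compound pre-incubation in rat M1-CHO cells.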

[12] = target: Pyruvate kinase (Leishmania mexicana) (UniProt Q27686); experiment: qHTS Validation Assay for Inhibitors of Leishmania Mexicana Pyruvate Kinase (AID 945)
Method in brief: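 Pyruvate kinase activity of E451W LmPYK (0.2 nM) was followed as ATP output after 1 h at room temperature with 0.5 mM PEP and 0.1 mM ADP, detected by PKLight luminescence.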

[13] = target: Pyruvate kinase PKM (Homo sapiens) (UniProt P14618); experiment: qHTS Assay for Activators of Human Muscle Pyruvate Kinase (AID 954; active = well fitted curve in the direction sought with a large enough effect, not every such curve was filed as active)
Method in brief: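 Luminescence from a luciferase ATP-detection/stop reagent reported PKM2 activity. Reactions contained 0.1 nM purified human enzyme, 0.5 mM PEP, 0.1 mM ADP and 7 mM MgCl2 at pH 7.2, run 1 h at RT.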

[14] = target: Alpha-galactosidase A (Homo sapiens) (UniProt P06280); experiment: Counterscreen for Glucocerebrosidase Inhibitors: qHTS Assay for Human alpha-Galactosidase at pH 4.5 (AID 992)
Method in brief: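 Enzyme at 2 nM final was combined with compound (0.7 nM to 77 uM) and 80 uM 4-methylumbelliferyl alpha-D-galactopyranoside in 50 mM citric acid, 0.005% Tween-20, pH 4.5. After 20 min at room temperature, fluorescence was read (Ex 365/Em 440 nm); AC50 came from Hill fits.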

[15] = target: alpha-glucosidase (Oryza sativa, rice) (UniProt Q653V4); experiment: Counterscreen for Glucocerebrosidase Inhibitors: qHTS Assay for Rice alpha-Glucosidase at pH 5.0 (AID 997)
Method in brief: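 Rice alpha-glucosidase (4 nM final) with 400 uM 4-methylumbelliferyl-alpha-D-glucopyranoside in citrate buffer pH 5.0, 20 min at room temperature, stopped at pH 10; fluorescence 365/440 nm, compounds 0.7 nM–77 uM, AC50 from Hill fits.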

[16] = Validation of Assay for Modulators of Lamin A Splicing (AID 1459; active = well fitted curve in the direction sought with a large enough effect in the signal ratio; the % refers to the signal ratio;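 note: cells exposed to compound for two days before reading; ratio rise marks activators and ratio drop marks inhibitors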)
Method in brief: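 S3 HeLa cells stably expressing a lamin A-EGFP splicing minigene and DsRed2 were seeded at 600 cells/well in Opti-MEM with 2% FBS, pin-dosed, and incubated 48 hrs at 37 °C, 5% CO2. Laser-scanning cytometry (488 nm) gave GFP/RFP total intensity ratio.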

[17] = target: DNA repair nuclease/redox regulator APEX1 (Homo sapiens) (UniProt P27695); experiment: qHTS Validation Assay for Inhibitors of the Human Apurinic/apyrimidinic Endonuclease 1 (APE1) (AID 1705;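 note: TAMRA fluorescence gain over two minutes as APE1 cuts a quenched THF abasic duplex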)
Method in brief: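 Human APE1 was preincubated with compound for 15 min at room temperature, then 50 nM (final) THF-abasic double-stranded DNA substrate bearing 5'-TAMRA and 3'-BHQ-2 was added. Incision-driven fluorescence rise (ex 525/em 598 nm) was read kinetically.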

[18] = Counterscreen for APE1 Inhibitors: Fluorescent Dye Displacement Validation Assay (AID 1707)
Method in brief: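 Thiazole Orange displacement from dsDNA: 250 nM ThO with 50 nM TAMRA-labelled abasic-site (tetrahydrofuran) duplex in 50 mM Tris-HCl pH7.5, 50mM NaCl, 2 mM MgCl2, 0.01% Tween-20. Loss of endpoint fluorescence (ex 480 nm, em 540 nm) flags DNA binders.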

[19] = target: Endonuclease 4 (Escherichia coli (strain K12)) (UniProt P0A6C1); experiment: Counterscreen for APE1 Inhibitors: qHTS Validation Assay for Inhibitors of Endonuclease IV (AID 1708)
Method in brief: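 2 nM enzyme was preincubated with compounds for 15 min at room temperature in 50 mM Tris-HCl pH 7.5, 50 mM NaCl, 2 mM MgCl2, 1 mM DTT, 0.01% Tween-20. 50 nM THF-abasic TAMRA/BHQ-2 duplex substrate started the reaction.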

[20] = qHTS for differential inhibitors of proliferation of Plasmodium falciparum line 7G8 (AID 1815);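 note: potency is the fitted concentration of half-maximal effect; parasite growth measured after three days of incubation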
[21] = qHTS for differential inhibitors of proliferation of Plasmodium falciparum line GB4 (AID 1816); conditions: Potency: Plasmodium falciparum GB4 proliferation inhibition;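 note: potency is the fitted concentration of half-maximal effect; parasite growth measured after 72 h incubation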
[22] = qHTS for differential inhibitors of proliferation of Plasmodium falciparum line 3D7 (AID 1876); note: potency is the fitted concentration of half-maximal effect
[23] = qHTS for differential inhibitors of proliferation of Plasmodium falciparum line D10 (AID 1877);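 note: potency is the fitted concentration of half-maximal effect; parasites grown with compound for 72 h before DNA staining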

Glucocorticoid receptor (Homo sapiens), sequence (P04150 whole entry, looked up, the tested form may be a part): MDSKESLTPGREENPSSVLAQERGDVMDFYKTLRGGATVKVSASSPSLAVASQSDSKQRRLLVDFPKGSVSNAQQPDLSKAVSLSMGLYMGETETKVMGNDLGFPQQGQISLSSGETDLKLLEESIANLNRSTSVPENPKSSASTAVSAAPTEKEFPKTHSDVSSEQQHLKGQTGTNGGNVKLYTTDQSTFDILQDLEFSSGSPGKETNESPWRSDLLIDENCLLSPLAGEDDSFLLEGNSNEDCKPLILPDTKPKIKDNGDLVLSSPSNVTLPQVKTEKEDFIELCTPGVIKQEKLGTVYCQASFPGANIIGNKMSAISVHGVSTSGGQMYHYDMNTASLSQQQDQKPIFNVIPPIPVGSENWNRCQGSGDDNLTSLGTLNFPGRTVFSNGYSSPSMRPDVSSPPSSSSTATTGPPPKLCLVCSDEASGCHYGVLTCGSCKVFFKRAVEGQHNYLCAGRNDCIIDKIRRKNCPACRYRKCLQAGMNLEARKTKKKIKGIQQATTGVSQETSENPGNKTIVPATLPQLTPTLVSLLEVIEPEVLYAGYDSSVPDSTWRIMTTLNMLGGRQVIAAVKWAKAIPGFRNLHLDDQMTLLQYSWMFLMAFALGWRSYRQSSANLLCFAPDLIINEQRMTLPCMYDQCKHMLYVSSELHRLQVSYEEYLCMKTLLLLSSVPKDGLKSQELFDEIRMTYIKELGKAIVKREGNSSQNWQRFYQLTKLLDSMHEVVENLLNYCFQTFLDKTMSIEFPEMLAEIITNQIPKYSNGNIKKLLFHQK
Cytochrome P450 2C9 (Homo sapiens), sequence (P11712 whole entry, looked up): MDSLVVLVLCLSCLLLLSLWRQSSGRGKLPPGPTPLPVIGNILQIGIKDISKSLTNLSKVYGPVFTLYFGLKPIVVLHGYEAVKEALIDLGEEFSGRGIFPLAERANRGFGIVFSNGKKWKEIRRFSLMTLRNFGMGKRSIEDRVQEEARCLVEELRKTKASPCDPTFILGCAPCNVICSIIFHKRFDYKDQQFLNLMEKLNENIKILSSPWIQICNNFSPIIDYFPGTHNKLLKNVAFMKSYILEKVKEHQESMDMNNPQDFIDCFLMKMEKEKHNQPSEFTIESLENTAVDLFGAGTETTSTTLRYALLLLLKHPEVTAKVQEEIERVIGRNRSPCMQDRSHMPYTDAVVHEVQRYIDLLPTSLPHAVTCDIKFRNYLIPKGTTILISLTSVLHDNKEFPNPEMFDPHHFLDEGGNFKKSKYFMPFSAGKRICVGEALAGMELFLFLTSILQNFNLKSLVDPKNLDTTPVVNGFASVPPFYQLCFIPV
3',5'-cyclic-AMP phosphodiesterase 4B (Homo sapiens), sequence (Q07343 whole entry, looked up): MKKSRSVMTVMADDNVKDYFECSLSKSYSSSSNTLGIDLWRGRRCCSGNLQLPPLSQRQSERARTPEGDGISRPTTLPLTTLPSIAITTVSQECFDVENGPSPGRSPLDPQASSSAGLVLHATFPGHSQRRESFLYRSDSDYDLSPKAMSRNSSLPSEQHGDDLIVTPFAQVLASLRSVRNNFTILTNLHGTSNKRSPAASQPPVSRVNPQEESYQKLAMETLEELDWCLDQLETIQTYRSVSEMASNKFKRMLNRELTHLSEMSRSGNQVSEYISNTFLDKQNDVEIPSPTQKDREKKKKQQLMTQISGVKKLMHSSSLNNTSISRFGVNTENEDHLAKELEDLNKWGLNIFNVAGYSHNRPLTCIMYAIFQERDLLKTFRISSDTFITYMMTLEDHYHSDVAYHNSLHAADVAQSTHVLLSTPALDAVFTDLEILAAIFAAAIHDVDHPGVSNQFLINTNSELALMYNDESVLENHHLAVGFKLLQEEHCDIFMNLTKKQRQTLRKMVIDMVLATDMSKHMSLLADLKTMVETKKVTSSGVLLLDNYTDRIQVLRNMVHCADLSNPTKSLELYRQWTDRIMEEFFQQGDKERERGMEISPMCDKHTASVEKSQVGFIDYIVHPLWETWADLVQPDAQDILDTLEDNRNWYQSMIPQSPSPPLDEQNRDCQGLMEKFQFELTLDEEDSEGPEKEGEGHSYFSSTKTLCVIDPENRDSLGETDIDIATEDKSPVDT
Cytochrome P450 1A2 (Homo sapiens), sequence (P05177 whole entry, looked up): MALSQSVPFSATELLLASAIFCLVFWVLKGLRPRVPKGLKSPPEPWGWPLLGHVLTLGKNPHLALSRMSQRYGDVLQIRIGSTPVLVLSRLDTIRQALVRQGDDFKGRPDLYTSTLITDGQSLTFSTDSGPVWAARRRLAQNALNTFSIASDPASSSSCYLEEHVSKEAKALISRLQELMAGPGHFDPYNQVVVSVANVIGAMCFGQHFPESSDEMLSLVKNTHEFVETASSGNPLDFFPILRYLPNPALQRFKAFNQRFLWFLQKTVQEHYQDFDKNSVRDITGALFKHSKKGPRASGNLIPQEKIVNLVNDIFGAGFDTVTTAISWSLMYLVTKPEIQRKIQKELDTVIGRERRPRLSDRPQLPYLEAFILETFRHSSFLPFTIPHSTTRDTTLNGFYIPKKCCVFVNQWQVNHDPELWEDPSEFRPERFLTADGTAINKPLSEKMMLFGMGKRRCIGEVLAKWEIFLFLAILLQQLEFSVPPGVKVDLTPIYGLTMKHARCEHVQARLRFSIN
Cytochrome P450 3A4 (Homo sapiens), sequence (P08684 whole entry, looked up): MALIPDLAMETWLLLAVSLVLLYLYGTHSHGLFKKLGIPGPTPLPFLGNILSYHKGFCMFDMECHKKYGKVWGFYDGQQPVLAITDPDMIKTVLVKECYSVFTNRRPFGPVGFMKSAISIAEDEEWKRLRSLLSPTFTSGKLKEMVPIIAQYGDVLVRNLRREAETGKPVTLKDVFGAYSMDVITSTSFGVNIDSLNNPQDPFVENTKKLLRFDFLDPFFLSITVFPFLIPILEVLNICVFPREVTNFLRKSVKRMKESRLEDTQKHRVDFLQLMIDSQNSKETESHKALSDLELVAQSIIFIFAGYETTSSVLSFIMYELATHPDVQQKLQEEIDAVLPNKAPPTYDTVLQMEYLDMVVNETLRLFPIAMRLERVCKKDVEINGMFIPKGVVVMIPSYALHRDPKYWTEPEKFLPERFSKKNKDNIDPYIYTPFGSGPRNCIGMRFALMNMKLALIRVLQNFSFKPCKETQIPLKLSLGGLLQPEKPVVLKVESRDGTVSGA
Muscarinic acetylcholine receptor M1 (Rattus norvegicus), sequence (P08482 whole entry, looked up): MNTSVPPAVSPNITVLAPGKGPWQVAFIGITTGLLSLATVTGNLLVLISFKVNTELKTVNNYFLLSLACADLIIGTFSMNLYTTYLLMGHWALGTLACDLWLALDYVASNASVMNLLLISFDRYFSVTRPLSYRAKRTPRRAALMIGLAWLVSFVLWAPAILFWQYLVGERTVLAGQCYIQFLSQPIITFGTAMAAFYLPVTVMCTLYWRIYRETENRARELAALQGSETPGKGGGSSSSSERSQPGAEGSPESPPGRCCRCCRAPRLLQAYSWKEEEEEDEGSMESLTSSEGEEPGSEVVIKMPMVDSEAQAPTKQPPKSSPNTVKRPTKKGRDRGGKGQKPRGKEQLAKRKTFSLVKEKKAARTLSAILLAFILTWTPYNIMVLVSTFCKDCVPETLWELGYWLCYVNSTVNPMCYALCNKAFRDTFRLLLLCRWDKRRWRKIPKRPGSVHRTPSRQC
Pyruvate kinase (Leishmania mexicana), sequence (Q27686 2-499 E452W): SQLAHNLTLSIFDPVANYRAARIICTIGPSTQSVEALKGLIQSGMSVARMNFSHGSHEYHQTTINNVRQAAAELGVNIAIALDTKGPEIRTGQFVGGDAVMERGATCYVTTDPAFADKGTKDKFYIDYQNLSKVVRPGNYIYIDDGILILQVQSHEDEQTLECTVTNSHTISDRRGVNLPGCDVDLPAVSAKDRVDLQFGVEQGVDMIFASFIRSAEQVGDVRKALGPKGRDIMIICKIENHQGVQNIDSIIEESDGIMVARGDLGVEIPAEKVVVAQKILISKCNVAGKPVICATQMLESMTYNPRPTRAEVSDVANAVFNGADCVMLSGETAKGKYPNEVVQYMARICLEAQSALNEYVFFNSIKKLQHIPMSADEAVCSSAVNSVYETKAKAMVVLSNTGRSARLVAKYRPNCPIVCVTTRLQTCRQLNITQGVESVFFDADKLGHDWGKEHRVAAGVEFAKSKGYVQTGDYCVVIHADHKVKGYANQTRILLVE
Pyruvate kinase PKM (Homo sapiens), sequence (P14618 whole entry, looked up): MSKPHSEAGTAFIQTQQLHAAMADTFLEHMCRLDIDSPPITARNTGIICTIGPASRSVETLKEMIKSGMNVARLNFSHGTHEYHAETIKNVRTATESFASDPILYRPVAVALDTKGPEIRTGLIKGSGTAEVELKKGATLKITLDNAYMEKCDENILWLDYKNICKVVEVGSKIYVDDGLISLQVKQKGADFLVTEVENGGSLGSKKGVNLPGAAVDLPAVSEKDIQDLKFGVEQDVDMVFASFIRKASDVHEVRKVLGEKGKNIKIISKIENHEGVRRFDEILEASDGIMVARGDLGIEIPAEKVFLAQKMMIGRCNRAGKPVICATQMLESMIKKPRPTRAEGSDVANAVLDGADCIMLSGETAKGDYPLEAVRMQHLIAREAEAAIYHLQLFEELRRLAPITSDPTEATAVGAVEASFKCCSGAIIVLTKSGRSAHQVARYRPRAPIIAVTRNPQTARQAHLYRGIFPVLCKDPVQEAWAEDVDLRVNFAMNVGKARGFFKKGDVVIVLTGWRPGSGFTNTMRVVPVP
Alpha-galactosidase A (Homo sapiens), sequence (P06280 whole entry, looked up): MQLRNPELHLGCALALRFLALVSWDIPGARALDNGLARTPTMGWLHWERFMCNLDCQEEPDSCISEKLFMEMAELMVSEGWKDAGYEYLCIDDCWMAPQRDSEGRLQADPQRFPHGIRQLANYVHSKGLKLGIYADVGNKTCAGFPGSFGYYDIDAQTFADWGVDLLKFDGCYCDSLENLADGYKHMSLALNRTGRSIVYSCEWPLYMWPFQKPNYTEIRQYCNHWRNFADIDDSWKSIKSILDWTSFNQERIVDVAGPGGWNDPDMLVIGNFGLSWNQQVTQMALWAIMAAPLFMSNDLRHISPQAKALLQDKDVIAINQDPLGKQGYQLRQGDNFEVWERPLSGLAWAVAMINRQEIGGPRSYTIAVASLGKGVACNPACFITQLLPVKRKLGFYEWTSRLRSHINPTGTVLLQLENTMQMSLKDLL

**Q.** Which Potency [1] does the source give for `COc1cc2c(cc1C(F)(F)F)N(C(=O)Nc1cc(F)cc(-c3cccnc3)c1)CC2` here?
**A.** 794 nM (active) and 316 nM (active)

**Q.** And the activity change, negative = inhibition [2]?
**A.** -8.89%

**Q.** What about the Potency [3] of the same molecule?
**A.** > 46000 nM

**Q.** What about the Potency [4] of the same molecule?
**A.** > 46000 nM

**Q.** What about the Potency [5] of the same molecule?
**A.** inactive

**Q.** What about the Potency [6] of the same molecule?
**A.** inactive

**Q.** What about the outcome [7] of the same molecule?
**A.** inactive

**Q.** And the Potency [8]?
**A.** 10 µM (active) and 794 nM (active)

**Q.** And the Potency [9]?
**A.** 2510 nM (active)

**Q.** What about the Potency [10] of the same molecule?
**A.** inactive

**Q.** And the Potency [11]?
**A.** inactive

**Q.** And the Potency [12]?
**A.** inactive

**Q.** What about the outcome [13] of the same molecule?
**A.** inactive

**Q.** And the outcome [14]?
**A.** inactive

**Q.** What about the outcome [15] of the same molecule?
**A.** inactive

**Q.** What about the outcome [16] of the same molecule?
**A.** inactive

**Q.** What about the Potency [17] of the same molecule?
**A.** inactive

**Q.** And the Potency [18]?
**A.** inactive

**Q.** What about the Potency [19] of the same molecule?
**A.** inactive

**Q.** What about the Potency [20] of the same molecule?
**A.** 2000 nM (active)

**Q.** And the Potency [21]?
**A.** 2240 nM (active)

**Q.** And the Potency [22]?
**A.** 1580 nM (active)

**Q.** And the Potency [23]?
**A.** 2240 nM (active)
